Bioassay records (PubChem BioAssay)
HCMV inh = human cytomegalovirus inhibition; HFF cells, HCMV-luciferase reporter, 72 h; active compounds read low; activity change, negative = inhibition, % at 57.5 µM; actives 4.5% (n = 410,000); in the data active means activity change below about -60%; inconclusive means no clear call, values can overlap the other calls; inactive means above about -39%; further: on the % scale 0 is the no-effect control and ±100 the full control effect
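Luciferase read-out from HCMV-luciferase-infected HFFs (MOI 1 PFU/cell) 72 h post infection at 37C; compounds added after 16 h cell attachment; activity normalized between buffer-only basal and Salinomycin (10uM) inhibitor controls.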
LASV entry inh = inhibitors of Lassa virus binding or cell entry | AID 540256 | actives 1.2% (n = 300,000) | Potency, µM (series often up to 37.9 µM), for inactives: at the highest dose activity change, negative = inhibition, usual class: inhibitors | Lassa virus pseudotype entry inhibition, cell reporter; calls by dose curve; tested in HEK293 cells; further: potency means the concentration at half of the fitted maximal effect; on the % scale 0 is the no-effect control and ±100 the full control effect; nearly all actives have a fitted effect of over 50% in size
Marburg entry inh = blocks Marburg virus binding to or entry into cells; actives 1.8% (n = 300,000); Potency, µM (highest dose often 37.8 µM), inactives show at the top dose activity change, negative = inhibition, usual class: inhibitors; Marburg virus pseudotyped entry inhibition, cell reporter; calls by dose curve; tested in HEK293 cells; further: potency means the concentration at half of the fitted maximal effect; on the % scale 0 is the no-effect control and ±100 the full control effect
Vaccinia Venus = vaccinia inhibition (Venus reporter); Vaccinia virus Venus reporter expression, fluorescence; Potency, µM (top dose mostly 36.5 µM), for inactives: at the highest dose activity change, negative = inhibition, actives largely listed as inhibitors; actives 0.46% (n = 330,000); AID 720580; calls by dose curve; tested in A549 cells; further: potency means the concentration at half of the fitted maximal effect; on the % scale 0 is the no-effect control and ±100 the full control effect; nearly all actives have a fitted effect of over 30% in size
VACV mCherry inh = inhibitors of vaccinia virus infection (mCherry reporter signal); Vaccinia virus mCherry reporter infection, fluorescence; Potency, µM (highest dose often 36.5 µM), inactives show at the highest dose activity change, negative = inhibition, usual class: inhibitors; actives 0.63% (n = 310,000); AID 720579; calls by dose curve; tested in A549 cells; further: potency means the concentration at half of the fitted maximal effect; on the % scale 0 is the no-effect control and ±100 the full control effect; nearly all actives have a fitted effect of over 35% in size
HCV inh = HCV inhibition. Potency, µM (series often up to 41.8 µM), for inactives: at the highest dose activity change, negative = inhibition, most hits filed as inhibitors. actives 3.4% (n = 340,000). AID 651820. Huh7.5.1 HCVcc-Cre infection, luciferase reporter, 44 h; further: potency means the concentration at half of the fitted maximal effect; on the % scale 0 is the no-effect control and ±100 the full control effect
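After 44 h co-culture of compound, cells and HCVcc-Cre (~0.5 moi), substrate is added for 15 min at room temperature and luciferase measured over 15 sec. Cells were seeded at 1,000/well and pre-cultured 4 h.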
HCV confirm = confirmation of hepatitis C virus inhibitors. shares compounds with HCV inh. HCVcc-Cre infectious virus cell assay, luciferase, inhibition. Potency, µM (doses to about 41.8 µM), without a hit: at the highest dose activity, negative = inhibition, usual class: inhibitors. actives 78% (n = 640); further: potency means the concentration at half of the fitted maximal effect; nearly all actives have a fitted effect of over 80% in size
HCV host tox = toxic to HCV host cells, flagging false HCV inhibitors; shares compounds with HCV inh; HCV host cell line cytotoxicity counterscreen; Potency, µM (series often up to 41.8 µM), for the others: top-dose activity change, negative = cytotoxicity, actives largely listed as inhibitors; actives 22% (n = 640); AID 720576;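 further: potency means the concentration at half of the fitted maximal effect; 44 h compound exposure; on the % scale 0 is the no-effect control and ±100 the full control effect; nearly all actives have a fitted effect of over 55% in size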
The depositor's hits bear a star; i = inactive; ? = inconclusive; . = no result given; [ ] = remark or other dose. Most compounds without a hit are left out; they make up all but 7.8% or so of the library. Unless noted, the call rests on the fitted dose curve; in most records, active means well fitted curve in the direction sought with a large enough effect; inconclusive means small, poorly fitted or top-dose-only effect, or another doubt; inactive means no such curve, though single readings can be large; an effect the other way counts as inactive or inconclusive.

SMILES	HCMV inh	LASV entry inh	Marburg entry inh	Vaccinia Venus	VACV mCherry inh	HCV inh	HCV confirm	HCV host tox
NS(=O)(=O)c1ccc(CCNc2nc3c(-c4cccc(F)c4)nnn3c3ccccc23)cc1	6	?	1%	1%	-13%	1.4µM*	7µM*	-16%
CCc1c(C)nc2ncnn2c1NCCc1ccc(Cl)cc1	?	?	?	-22%	-28%	?	7µM*	?
Clc1cccc(-c2cc3nc4c(c(N5CCOCC5)n3n2)CCCC4)c1	-20	-20%	?	-26%	?	?	14µM*	-11%
Cc1cc(Br)c(S(=O)(=O)NCc2ccncc2)cc1C	-82*	?	?	-21%	?	3.2µM*	2µM*	6.3µM*
CC(C)c1cccc(-c2csc(C(O)c3ccc(F)cc3)n2)c1 (stereo not given)	-3	.	.	-24%	-9%	.	.	.
C=CCNC(=O)c1ccc(Cn2c(=S)[nH]c3cc4c(cc3c2=O)OCO4)cc1	-26	-13%	-14%	.	.	?	2.5µM*	21%
COc1ccccc1CCNC(=O)Cc1ccc(NC(=O)N2CCSc3ncccc32)cc1	0	18%[46.1 µM]	.	-6%	-5%	.	.	.
CN1CCCCCC1C(=O)NCC1Cc2cc(-c3cnccn3)ccc2O1 (stereo not given)	.	.	.	-15%	i	.	.	.
CNc1nc2cc([N+](=O)[O-])c([N+](=O)[O-])cc2nc1NC	-86*	-28%	7.9µM*	-19%	-3%	?	20µM*	?
CC(C)CCN(C(=O)c1ccncc1)c1c(N)n(Cc2ccccc2)c(=O)[nH]c1=O	-19	.	.	.	.	-17%	.	.
CCOC(=O)c1cccc(NC(=O)c2cc(C)nc3c2c(C)nn3-c2ccc(C)cc2)c1	-2	0%[46.1 µM]	.	-18%	-11%	.	.	.
O=c1c(-c2ccc(O)cc2)coc2cc(O)cc(O)c12	72	?	?	?	11µM*	0.89µM*	-7%	-4%
Cc1ccc2oc(-c3ccc(C)c(NC(=O)COc4ccccc4C)c3)nc2c1	.	.	.	-21%	-8%	.	.	.
COC(=O)/C(C#N)=C\c1c(OC)[nH]c2ccccc12	?	.	.	.	.	4µM*	11µM*	23%
Cc1cc2occ(CC(=O)NCc3cccs3)c2cc1C(C)C	23	-13%	?	-19%	?	-23%	.	.
CC(C)(O)C#Cc1ccc([C@@H]2C[C@H]3CN(c4ccccc4)C(=O)[C@]34CCCN24)s1	-99*	?	?	?	?	?	7µM*	-83%
COc1ccc(C(=O)OCCc2sc[n+](CC(=O)c3ccccc3)c2C)cc1	?	2%	-1%[46.1 µM]	-11%	-6%	?	.	.
O=c1oc(-c2cccs2)nc2sc3c(c12)CCCC3	-25	?	-40%	-7%	i	12%	.	.
COc1cccc(CNC(=O)C(NS(=O)(=O)c2ccc3c(c2)oc(=O)n3C)C(C)C)c1 (stereo not given)	0	9%[46.1 µM]	1%[46.1 µM]	3%	-2%	.	.	.
Cn1ncc2c(NCCc3ccccc3)nc(Cl)nc21	7	-15%	-14%	-19%	-6%	?	25µM*	-7%
COc1ccc(S(=O)(=O)Nc2cccc(-c3ccc(N4CCCCCC4)nn3)c2)c(OC)c1	-23	-29%[46.1 µM]	.	-16%	-21%	3.5µM*	20µM*	-15%
O=S(=O)(c1ccccc1)c1nnn2c1nc(NC1CCN(Cc3ccccc3)CC1)c1ccccc12	-18	.	.	.	.	8.9µM*	14µM*	-11%
O=C(Nc1cccc(Cl)c1)Nc1ccc2nc(-c3ccc(F)c(Cl)c3)nn2c1	80	.	.	.	.	.	.	.
Cc1cccc(N2CCc3c2nc2ccccc2c3N)c1	87	-3%	?	-22%	?	8.9µM*	22µM*	-24%
COc1ccc2nc(C)c3cc(C)oc3c2c1	7	0%	2%	-7%	-13%	8.9µM*	22µM*	32%
SMILES	HCMV inh	LASV entry inh	Marburg entry inh	Vaccinia Venus	VACV mCherry inh	HCV inh	HCV confirm	HCV host tox
Cc1cc(Oc2ccc(N)cn2)ccc1Cl	99	-4%	8%	-23%	-9%	?	?	49%
O=C(CCl)Nc1cc2[nH]c(=O)[nH]c2cc1Br	-105*	?	?	?	?	6.3µM*	16µM*	?
COc1cccc(Oc2ccc(N)cn2)c1	11	13%	26%	5%	-4%	?	.	.
CCN(CC)CCCNC(=O)c1c(O)c2c([nH]c1=O)CCCC2	32	-1%	?	-14%	-7%	-2%	.	.
COc1ccc(S(=O)(=O)c2c(O)c(C)cc(NS(=O)(=O)c3ccc(Cl)cc3)c2C(C)C)cc1	?	-13%[46.1 µM]	?	-7%	-5%	.	.	.
CC(/C=N/NC(=O)c1ccccc1F)c1ccccc1 (stereo not given)	4	.	.	.	.	-2%	.	.
COc1cc(OC)c(NC(=O)Nc2ccc(OC)c(OC)c2)cc1Cl	-29	25%	?	-14%	i	2.5µM*	-21%	-25%
COc1cc(=O)n2c(c1C(=O)N(C)Cc1ccsc1)CCN(Cc1cnn(C)c1C)CC2	.	.	.	-7%	i	.	.	.
Cc1ccc2c(c1)c1c(n2CC(O)CNC(C)(C)C)CCCC1 (stereo not given)	9	.	.	-4%	i	?	.	.
C#CCN(C[C@@H]1[C@@H](OC(=O)NCc2ccccc2)[C@@H](OC(=O)NCc2ccccc2)Cn2c(=O)n(CCCCCC)c(=O)n21)S(=O)(=O)c1ccc(C)cc1	4	.	.	-19%	-2%	.	.	.
C=C(C)Cc1c(C)c(C#N)c2nc3ccccc3n2c1N1CCCCC1	?	4%	-17%	.	.	?	14µM*	43%
CCCCC(=O)Nc1ccc(NC(=O)c2ccc3c(c2)OCO3)cc1OC	17	15%	3%	.	.	2.5µM*	?	18%
CCn1nnc(-c2ccccc2NC(=O)C(F)(F)F)n1	19	19%	9%	-8%	-4%	?	?	-17%
CCCC(=O)NNc1c2ccccc2nc2ccccc12	-9	0%	23%	1%	-8%	1.4µM*	0.56µM*	0.5µM*
CCN(CC)C1CCN(C(=O)c2cnn(-c3ncc4c(n3)-c3ccccc3CCC4)c2COC)C1 (stereo not given)	.	.	.	-1%	-7%	.	.	.
Nc1nccc(-c2c(-c3ccc(F)cc3)nn3cc(C(F)(F)F)ccc23)n1	.	19%	.	.	.	.	.	.
